Experimental data taken from PubChem BioAssay AID1159580 (chemical genetic matrix, 2015).
“And” between values parts separate entries of the source, which are not always exact repeats. Equal values may be shown once. The campaign covered roughly 5,500 compounds. About 2,000 (36%) were called active. About 18% were inconclusive and are not listed. No stated cut-off is given here; in the data, active means normalized growth mostly below about 0.91 (no sharp cut-off); inconclusive means no clear call, values can overlap the other calls; inactive means mostly above about 0.92. The list shows a part of the results.

Test: chemical genetic growth profiling, strain panel (AID 1159580);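 further: tested at 20 µM; growth read once vehicle control cultures reached saturation at 30 °C; 1 = growth at the plate median or of vehicle wells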
Details: growth OD

Measured: normalized growth

Cc1ccc(C(=O)C(C)CN2CCCCC2)cc1 (configuration not stated)
inactive: S. cerevisiae deletion strains, locus YBR021W, strain FUR4, stronger effect = lower value 1 | S. cerevisiae deletion strains, locus YBR229C, strain ROT2, stronger effect = lower value 1.01 | S. cerevisiae deletion strains, locus YCL029C, strain bik1, stronger effect = lower value 1.02 | S. cerevisiae deletion strains, locus YDL035C, strain GPR1, stronger effect = lower value 1.01 | S. cerevisiae deletion strains, locus YDL074C, strain BRE1, stronger effect = lower value 1.01 | S. cerevisiae deletion strains, locus YDL101C, strain DUN1, stronger effect = lower value 1.01 | S. cerevisiae deletion strains, locus YDL134C, strain PPH21, stronger effect = lower value 1.02 | S. cerevisiae deletion strains, locus YDL185W, strain tfp1, stronger effect = lower value 1.02 | S. cerevisiae deletion strains, locus YDL192W, strain arf1, stronger effect = lower value 1.02 | S. cerevisiae deletion strains, locus YDR101C, strain arx1, stronger effect = lower value 0.998 | S. cerevisiae deletion strains, locus YDR150W, strain NUM1, stronger effect = lower value 1 | S. cerevisiae deletion strains, locus YDR162C, strain NBP2, stronger effect = lower value 1.01 | S. cerevisiae deletion strains, locus YDR318W, strain mcm21, stronger effect = lower value 1.02 | S. cerevisiae deletion strains, locus YDR388W, stronger effect = lower value 1.02 | S. cerevisiae deletion strains, locus YDR502C, strain sam2, stronger effect = lower value 1.01 | S. cerevisiae deletion strains, locus YEL061C, strain CIN8, stronger effect = lower value 1.01 | S. cerevisiae deletion strains, locus YER110C, stronger effect = lower value 1.01 | S. cerevisiae deletion strains, locus YER155C, strain BEM2, stronger effect = lower value 1.01 | S. cerevisiae deletion strains, locus YER167W, strain BCK2, stronger effect = lower value 1.02 | S. cerevisiae deletion strains, locus YGL078C, strain dbp3, stronger effect = lower value 1.01 | S. cerevisiae deletion strains, locus YGL086W, strain mad1, stronger effect = lower value 1.03 | S. cerevisiae deletion strains, locus YGL248W, strain PDE1, stronger effect = lower value 1.01 | S. cerevisiae deletion strains, locus YGR078C, strain PAC10, stronger effect = lower value 1 | S. cerevisiae deletion strains, locus YGR135W, strain pre9, stronger effect = lower value 1 | S. cerevisiae deletion strains, locus YGR229C, strain SMI1, stronger effect = lower value 0.983 | S. cerevisiae deletion strains, locus YGR252W, strain gcn5, stronger effect = lower value 0.987 | S. cerevisiae deletion strains, locus YHR030C, strain SLT2, stronger effect = lower value 1.01 and 0.991 | S. cerevisiae deletion strains, locus YHR079C, strain IRE1 (second series), stronger effect = lower value 1.02 | S. cerevisiae deletion strains, locus YHR079C, strain IRE1, stronger effect = lower value 0.993 | S. cerevisiae deletion strains, locus YHR094C, strain hxt1, stronger effect = lower value 1.01 | S. cerevisiae deletion strains, locus YHR129C, strain ARP1, stronger effect = lower value 1.02 | S. cerevisiae deletion strains, locus YHR200W, strain rpn10, stronger effect = lower value 1.02 | S. cerevisiae deletion strains, locus YIL066C, strain RNR3, stronger effect = lower value 1.01 | S. cerevisiae deletion strains, locus YIL073C, strain SPO22, stronger effect = lower value 0.993 | S. cerevisiae deletion strains, locus YIL125W, strain kgd1, stronger effect = lower value 1.02 | S. cerevisiae deletion strains, locus YIR030C, strain dcg1, stronger effect = lower value 1.01 | S. cerevisiae deletion strains, locus YJL095W, strain BCK1, stronger effect = lower value 0.973 and 0.966 | S. cerevisiae deletion strains, locus YJL134W, strain LCB3, stronger effect = lower value 1.01 | S. cerevisiae deletion strains, locus YJL168C, strain set2, stronger effect = lower value 1.02 | S. cerevisiae deletion strains, locus YJL187C, strain SWE1 (second series), stronger effect = lower value 1 | S. cerevisiae deletion strains, locus YJR043C, strain POL32, stronger effect = lower value 1.02 | S. cerevisiae deletion strains, locus YJR066W, strain TOR1, stronger effect = lower value 0.907 | S. cerevisiae deletion strains, locus YKL009W, strain mrt4, stronger effect = lower value 1.03 | S. cerevisiae deletion strains, locus YKL068W, stronger effect = lower value 1.01 | S. cerevisiae deletion strains, locus YKL085W, strain MDH1 (second series), stronger effect = lower value 1.03 | S. cerevisiae deletion strains, locus YKL085W, strain MDH1, stronger effect = lower value 1.03 | S. cerevisiae deletion strains, locus YKL190W, strain CNB1, stronger effect = lower value 1.01 | S. cerevisiae deletion strains, locus YKR001C, strain vps1, stronger effect = lower value 1.03 | S. cerevisiae deletion strains, locus YLR039C, strain RIC1, stronger effect = lower value 0.993 | S. cerevisiae deletion strains, locus YLR058C, strain SHM2, stronger effect = lower value 1.02 | S. cerevisiae deletion strains, locus YLR102C, strain apc9, stronger effect = lower value 1.01 | S. cerevisiae deletion strains, locus YLR113W, strain HOG1, stronger effect = lower value 1.01 | S. cerevisiae deletion strains, locus YLR262C, strain YPT6, stronger effect = lower value 1.02 | S. cerevisiae deletion strains, locus YLR268W, strain sec22, stronger effect = lower value 1 | S. cerevisiae deletion strains, locus YLR330W, strain CHS5, stronger effect = lower value 1 | S. cerevisiae deletion strains, locus YLR342W, strain FKS1 (second series), stronger effect = lower value 0.973 | S. cerevisiae deletion strains, locus YLR371W, strain rom2, stronger effect = lower value 1.02 | S. cerevisiae deletion strains, locus YLR418C, strain cdc73, stronger effect = lower value 1.02 | S. cerevisiae deletion strains, locus YML016C, strain PPZ1, stronger effect = lower value 1.01 | S. cerevisiae deletion strains, locus YML032C, strain rad52, stronger effect = lower value 1.01 | S. cerevisiae deletion strains, locus YML124C, strain tub3, stronger effect = lower value 1.01 | S. cerevisiae deletion strains, locus YMR078C, strain ctf18, stronger effect = lower value 1.02 | S. cerevisiae deletion strains, locus YMR223W, strain ubp8, stronger effect = lower value 1.01 | S. cerevisiae deletion strains, locus YMR307W, strain GAS1, stronger effect = lower value 1.14 | S. cerevisiae deletion strains, locus YNL067W, strain RPL9B, stronger effect = lower value 1.01 | S. cerevisiae deletion strains, locus YNL128W, strain TEP1, stronger effect = lower value 1.03 | S. cerevisiae deletion strains, locus YNL183C, strain NPR1, stronger effect = lower value 0.899 | S. cerevisiae deletion strains, locus YNL233W, strain BNI4, stronger effect = lower value 0.993 | S. cerevisiae deletion strains, locus YNL250W, strain rad50, stronger effect = lower value 1.01 | S. cerevisiae deletion strains, locus YNL271C, strain bni1, stronger effect = lower value 1.02 | S. cerevisiae deletion strains, locus YNL298W, strain CLA4, stronger effect = lower value 1.03 | S. cerevisiae deletion strains, locus YNL307C, strain MCK1, stronger effect = lower value 1.03 | S. cerevisiae deletion strains, locus YNL322C, strain KRE1, stronger effect = lower value 1.01 | S. cerevisiae deletion strains, locus YNR052C, strain pop2, stronger effect = lower value 1.02 | S. cerevisiae deletion strains, locus YOL006C, strain TOP1, stronger effect = lower value 1 | S. cerevisiae deletion strains, locus YOL012C, strain htz1 0.819 | S. cerevisiae deletion strains, locus YOL147C, strain pex11, stronger effect = lower value 1.01 | S. cerevisiae deletion strains, locus YOR061W, strain CKA2, stronger effect = lower value 1.02 | S. cerevisiae deletion strains, locus YOR069W, strain VPS5, stronger effect = lower value 1 | S. cerevisiae deletion strains, locus YOR136W, strain idh2, stronger effect = lower value 1.02 | S. cerevisiae deletion strains, locus YOR144C, strain elg1, stronger effect = lower value 1.01 | S. cerevisiae deletion strains, locus YOR184W, strain ser1, stronger effect = lower value 1.01 | S. cerevisiae deletion strains, locus YOR231W, strain MKK1, stronger effect = lower value 0.984 | S. cerevisiae deletion strains, locus YOR316C, strain cot1, stronger effect = lower value 1.02 | S. cerevisiae deletion strains, locus YPL055C, strain LGE1, stronger effect = lower value 1.03 | S. cerevisiae deletion strains, locus YPL256C, strain CLN2, stronger effect = lower value 0.976 | S. cerevisiae deletion strains, locus YPR119W, strain clb2, stronger effect = lower value 1.02 | S. cerevisiae deletion strains, locus YPR141C, strain kar3, stronger effect = lower value 1.02 | S. cerevisiae deletion strains, locus YPR163C, strain tif3, stronger effect = lower value 1.03 | S. cerevisiae deletion strains, locus YPR167C, strain met16, stronger effect = lower value 1.02 | S. cerevisiae deletion strains, strain wtn01, stronger effect = lower value 1.01 | S. cerevisiae strains, strain wild type, stronger effect = lower value 1.01
